# Screens (PubChem)
# TrxR1 inh = rat TrxR1 inhibition. O89049. actives 1% (n = 390,000). AID 588453. Potency, µM (top dose mostly 114 µM), without a hit: at the highest dose activity change, negative = inhibition, actives largely listed as inhibitors. recombinant rTrxR1, NADPH fluorescence consumption, selenite substrate; also: nearly all actives have a fitted effect of over 65% in size
#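 Rat TrxR1 (90 nM in the dispensed reagent) was pre-reduced with 400 uM NADPH for 5 min at room temperature, then incubated with compound for 15 min. After 400 uM selenite was added, NADPH fluorescence (Ex 340/Em 450 nm) was followed for 8 min.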
# KAT2A inh = inhibitors of human GCN5L2 histone acetyltransferase; Q92830; GCN5L2 HAT assay, ThioGlo1 CoA-SH fluorescence; Potency, µM (top dose mostly 58.9 µM), without a hit: top-dose activity change, negative = inhibition, most hits filed as inhibitors; actives 0.21% (n = 390,000); AID 504327
#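 Titration-based screen in which CoA formation is detected via maleimide probe ThioGlo1 (50uM) turning fluorescent on thiol reaction; substrates H3(1-25) 75uM and acetyl-CoA 70uM, GCN5L2 20nM, 20 min incubation at room temperature.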
# Sfp inh = blocks B. subtilis Sfp PPTase activity. Biochemical Sfp PPTase activity, qHTS. Potency, µM, for inactives: largest response in the series, negative = inhibition, usual class: inhibitors. actives 3.5% (n = 310,000). AID 1490;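 also: the enzyme is Sfp with the accession as filed and its product quenches rhodamine fluorescence; 0% = enzyme reaction without inhibitor and -100% = no enzyme wells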
#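 Reaction rates are the 30-min fluorescence difference (ex 525, em 598 nm) in wells containing 15 nM Sfp, 5 uM rhodamine-CoA and 12.5 uM BHQ-2-YbbR at pH 7.6 with 10 mM MgCl2.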
# VDR inhibitor = inhibitors of human vitamin D receptor; Potency, µM, for inactives: max response, negative = inhibition, usual class: inhibitors; VDR-SRC2-3 peptide fluorescence polarization, 2 h; actives 0.93% (n = 400,000); AID 504847
#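 FP read-out; VDR + SRC2-3 coactivator peptide; 23 nl compound by pintool; 2 h RT incubation; reagents held at 4 deg C, protected from light.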
# TrxR1 substrate = rat thioredoxin reductase 1 substrate activity; O89049; purified TrxR1 substrate turnover, NADPH consumption readout; Potency, µM (top dose mostly 114 µM), for inactives: top-dose activity change, negative = substrate turnover; actives 0.01% (n = 390,000); also: nearly all actives have a fitted effect of over 50% in size
#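 Rat TrxR1, dispensed at 90 nM, was prereduced with 400 uM NADPH (final) for 5 min at ~22 deg C, then incubated with compound 15 min before 400 uM selenite. A first-read NADPH fluorescence drop versus no-compound background flagged substrates.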
# GLS inhibitor = glutaminase GLS (human) inhibition; AID 624170; Potency, µM (top dose mostly 45.5 µM), for inactives: at the top dose activity change, negative = inhibition, hits mostly inhibitors; actives 0.21% (n = 410,000); GLS enzymatic activity, qHTS titration
# Target sequence (O94925 whole entry, looked up): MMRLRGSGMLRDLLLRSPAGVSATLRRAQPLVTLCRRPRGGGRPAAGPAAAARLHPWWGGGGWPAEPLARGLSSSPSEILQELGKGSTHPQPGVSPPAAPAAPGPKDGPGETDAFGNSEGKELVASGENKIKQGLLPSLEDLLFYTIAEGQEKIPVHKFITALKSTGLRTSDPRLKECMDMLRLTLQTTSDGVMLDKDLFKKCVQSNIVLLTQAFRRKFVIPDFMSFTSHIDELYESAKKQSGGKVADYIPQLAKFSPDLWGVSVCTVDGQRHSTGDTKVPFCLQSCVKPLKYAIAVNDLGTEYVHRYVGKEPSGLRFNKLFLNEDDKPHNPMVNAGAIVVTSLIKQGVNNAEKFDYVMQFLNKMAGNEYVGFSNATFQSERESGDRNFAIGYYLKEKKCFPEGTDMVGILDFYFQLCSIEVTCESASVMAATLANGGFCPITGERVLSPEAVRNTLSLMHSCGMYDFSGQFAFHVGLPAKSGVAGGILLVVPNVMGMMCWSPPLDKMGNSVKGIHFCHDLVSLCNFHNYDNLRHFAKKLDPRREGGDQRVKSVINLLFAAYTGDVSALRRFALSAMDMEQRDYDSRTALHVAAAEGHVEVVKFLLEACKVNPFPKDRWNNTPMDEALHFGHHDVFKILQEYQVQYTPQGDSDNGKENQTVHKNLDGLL
#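 Enzyme dispensed in phosphate buffer (45 mM, pH 8.2, 0.02% Tween-20), compounds pinned in, then 1 mM L-glutamine solution and the glutamate oxidase–HRP–Amplex Red mix added; fluorescence read immediately and again after 30 min at room temperature.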
# * = called active by the depositor; ? = inconclusive; . = not tested or not shown; ! = not confirmed by another sample; [ ] = remark or other dose. In the library only some 3.8% were active in any assay of this set; here they are far more common. Calls follow the shape of the dose curve; as a rule, active = well fitted curve in the direction sought with a large enough effect; inconclusive = small, poorly fitted or top-dose-only effect, or another doubt; inactive = no such curve, though single readings can be large; an effect the other way counts as inactive or inconclusive. Unless noted, % is scaled to controls: 0 for no effect and ±100 for the full control effect; potency is read from the fitted curve at half-maximal effect.
SMILES,TrxR1 inh,KAT2A inh,Sfp inh,VDR inhibitor,TrxR1 substrate,GLS inhibitor
CCOc1cccc(NC(=O)CSc2sc3c(O)cc(=O)[nH]c3c2C#N)c1,-6%,-5%,35µM*,-16%,-12%,6%
Brc1ccc(C=Nc2ccc(Nc3ccccc3)cc2)s1,-31%,-4%,56µM*,-18%,-11%,36%
CCOC(=O)c1c(C)c(C(=O)NC2CCCCC2)c(C)n1CC,6%,-1%,21%,-3%,8%,0%
COCCn1c(CCc2ccccc2)n[nH]c1=S,-9%[57.1 µM],2%,12%,1%,4%[57.1 µM],7%
Cc1cc(O)c(C=Nc2ccc(N3CCOCC3)cc2)c(C)c1Cl,-7%,-6%,-13%,-8%,-6%,13%
Cc1cc(C)n(CC(=O)NC2C(=O)N3C(C(=O)O)=C(CSc4nnc(C)s4)CSC23)n1 (stereo not drawn),-24%,-3%,56µM*,-20%,11%,-7%
CCCCCC(=O)N/N=C/c1ccc([N+](=O)[O-])o1,?,0%,-2%,0%,1%,12%
C=C1CN(Cc2ccccc2)S(=O)(=O)c2ccccc21,28µM*!,-6%,?,-18%,-1%,-22%
O=c1[nH]c(-c2ccncc2)nc2ccccc12,0%,-5%,14µM*,79µM*,1%,-12%
COc1ccc(/C=C/C(=O)Nc2cccc(S(=O)(=O)NC3=NCCCCC3)c2)c(OC)c1,10%,-13%,.,-8%,5%,0%
CCc1nc(Nc2ccccc2)c2nnn(Cc3ccccc3)c2n1,15%,-19%,35µM*,11%,5%,-3%
O=C(/C=C/c1ccccc1Cl)NCc1ccccc1,43%,-5%,1%,-2%,19%,6%
O=Cc1sc(=O)n(Cc2cccc(C(=O)O)c2)c1Cl,3.2µM*,-15%,45µM*,79µM*,6%,5%
COc1ccc(Cn2ccc3nc(C)c(C(=O)Nc4cc(OC)c(OC)c(OC)c4)cc3c2=O)cc1,15%[57.1 µM],6%,.,-2%,6%[57.1 µM],-5%
C=CCOc1ccc(/C=C/C(=O)OCC(=O)NCc2cccs2)cc1,-1%,-2%,.,8%,-1%,0%
O=C(CCCN1C(=O)/C(=C/c2ccccc2)SC1=S)N1CCOCC1,22%[57.1 µM],-10%,-7%,-18%,-9%,-15%
O=C(CN1C(=O)CCSc2ccccc21)Nc1ccccc1F,9%,-2%,.,-10%,3%,1%
Cc1ccc(NC(=O)CSc2nnc(-c3ccco3)c(-c3ccco3)n2)cc1,1µM*,?,8.9µM*,?,-13%,-10%
CCOC(=O)CN1NC2(CCCC(C)C2)NC1=S (stereo not drawn),3%,-10%,25µM*,6%,5%,16%
O=C(Nc1ccc(NC(=O)c2cccnc2)cc1)c1ccccc1,-9%[57.1 µM],-2%,15%,-11%,-9%[57.1 µM],7%
CC1(C)Cc2c(C#N)c(OCC(=O)c3ccc(Cl)cc3)nc(-c3ccoc3)c2CO1,-25%,-5%,?,33%,3%,1%
COC(=O)c1sc(NC(=O)c2c(F)cccc2F)c(C#N)c1C,6%,-3%,10%,-9%,-3%,8%
COCCn1c(C)cc(C2=NNC(=NC3CC3)SC2)c1C,-40%,-4%,50µM*,-1%,9%[57.1 µM],-31%
Cc1ccc(NC(=O)N2CC3CCCN3c3ccccc32)cc1C (stereo not drawn),-13%,0%,.,7%,-7%,24%
C(=N\Nc1nc2ccccc2[nH]1)/c1ccc2c(c1)OCCO2,24%,-1%,25µM*,-16%,4%,11%
O=S(=O)(O)c1cccc2c(N=Nc3ccc(O)c4ncccc34)cccc12,-14%,?,-7%,-12%,-10%,8.9µM*
CCc1ccc2occ(CC(=O)Nc3c(C(=O)Nc4ccc(C)cc4)oc4ccccc34)c2c1,89µM*,-2%,.,15%,9%,1%
O=C(COC(=O)c1ccc([N+](=O)[O-])o1)NC1CCCC1,?,2%,.,6%,-2%,2%
Cn1c(N)c(C(=O)Nc2ccccc2)c(=O)[nH]c1=O,20%[57.1 µM],.,.,2%,11%[57.1 µM],-1%
S=c1[nH]nc(-c2ccc(Cl)cc2Cl)n1-c1ccc2c(c1)OCCO2,?,-3%,45µM*,-6%,4%[57.1 µM],-3%
